The values that follow come from PubChem BioAssay (NCI).

Structures are written as SMILES. About 83,000 compounds went through this panel and 20% of them were active in at least one assay; those are over-represented in the sample as a whole.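 48-hour exposure, single concentration, 96-well plates; percent growth endpoint where 0 means no net growth. Active: below 10.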 A number with no mark means an inactive call. Active and inactive are the calls of the source.

Some test systems named below: NCI-H226 lung; NCI-H322M lung; HOP-62 NSCLC; NCI-H460 lung; HOP-92 NSCLC; NCI-H522 lung; A549/ATCC NSCLC; 786-0 renal; COLO 205 colon; DU-145 prostate; K-562 leukemia; MALME-3M melanoma; MDA-MB-231 breast; RXF 393 renal; SF-268 CNS; SF-295 CNS; SF-539 CNS; UACC-257 melanoma; M14 melanoma; HCT-15 colon.
Common to all, as to test: NCI-60 one-dose screen, 48 h (100 = growth as untreated, 0 = no growth, -100 = all killed)
Conditions in all cases: 10 µM unless noted

`COc1cc(-c2nc3ccc(-c4nnc(SCC(=O)Nc5ccc(C(C)=O)cc5)o4)cc3[nH]2)cc(OC)c1OC`: the growth in the assay on NCI-H226 lung was 105%; with NCI-H322M lung, 99.5%; in the assay with HOP-62 NSCLC, 98.7%; in the assay on NCI-H460 lung, 103%; in the assay with HOP-92 NSCLC it was 92.5%; in the assay with NCI-H522 lung, 99.5%. Further, the growth was 99.9% in the assay with A549/ATCC NSCLC; 106% with 786-0 renal; 110% in the assay on COLO 205 colon; 115% with DU-145 prostate; 108% in the assay with K-562 leukemia; 97.7% with MALME-3M melanoma. The growth is 96% with MDA-MB-231 breast; 116% with RXF 393 renal; 111% in the assay with SF-268 CNS; 101% in the assay with SF-295 CNS; 97.6% in the assay on SF-539 CNS; 105% in the assay on UACC-257 melanoma. Further, the values for the growth with M14 melanoma and in the assay with HCT-15 colon were 105% and 103%, respectively.

Consider `O=C(N/N=C/c1ccc([N+](=O)[O-])s1)c1[nH]c2ccc(Br)cc2c1-c1ccccc1`, for which the growth is 23.7% in the assay on NCI-H226 lung; 54.9% in the assay on NCI-H322M lung; 27.2% in the assay on HOP-62 NSCLC; -26.1% (active) in the assay with NCI-H460 lung; -7.35% (active) in the assay with HOP-92 NSCLC; -44.5% (active) in the assay on NCI-H522 lung. Also, the growth with A549/ATCC NSCLC was 14.5%; in the assay on 786-0 renal, 9.9% (active); in the assay with COLO 205 colon, -55.5% (active); in the assay on DU-145 prostate it was 20.4%; in the assay with K-562 leukemia, 5.34% (active); in the assay on MALME-3M melanoma, 14.8%. For the same compound, the growth is -24.1% (active) in the assay on MDA-MB-231 breast; 39.3% in the assay on RXF 393 renal; 36.4% with SF-268 CNS; 23.8% in the assay on SF-295 CNS; -21.2% (active) with SF-539 CNS; 58% in the assay on UACC-257 melanoma. Moreover, the growth in the assay with M14 melanoma was -34.5% (active); in the assay with HCT-15 colon it was 4.77% (active).

Take `COc1ccc2[nH]cc(-c3cc(N)n4nc(-c5c[nH]c6ccc(OC)cc56)cc4n3)c2c1`: the growth in the assay on NCI-H226 lung is 36.8%; in the assay with NCI-H322M lung, 25.4%; in the assay with HOP-62 NSCLC it was 76.2%; in the assay on NCI-H460 lung, -84.6% (active); in the assay on HOP-92 NSCLC, 79.1%; in the assay with NCI-H522 lung it was 53.9%. Also, the growth with A549/ATCC NSCLC is -5.78% (active); with 786-0 renal it was -86.4% (active); in the assay on COLO 205 colon it was -54.3% (active); in the assay on DU-145 prostate it was -10.5% (active); with K-562 leukemia, -35.5% (active); in the assay with MALME-3M melanoma, -68.4% (active). Besides, the growth in the assay on MDA-MB-231 breast was -12.6% (active); with RXF 393 renal, -50.6% (active); in the assay on SF-268 CNS, -30% (active); in the assay with SF-295 CNS, 25.2%; in the assay on SF-539 CNS, -89.7% (active); in the assay on UACC-257 melanoma, -21.8% (active). The growth was -78.3% (active) in the assay with M14 melanoma and 1.36% (active) in the assay with HCT-15 colon.

Take `Nc1c(C(=O)Nc2ccc(Cl)cc2)sc2nc(-c3cnccn3)cc(-c3cccs3)c12`: the growth with NCI-H226 lung was 13.2%; with NCI-H322M lung it was 70.2%; in the assay on HOP-62 NSCLC, 44.4%; in the assay on NCI-H460 lung it was 63.1%; in the assay with HOP-92 NSCLC, 52.6%; with NCI-H522 lung, 93%. The growth is 68.8% in the assay on A549/ATCC NSCLC; 71.2% with 786-0 renal; 70.3% in the assay on DU-145 prostate; 40.5% in the assay with K-562 leukemia; 91.2% with MALME-3M melanoma; 72.9% in the assay with MDA-MB-231 breast. Besides, the growth in the assay with RXF 393 renal is 61.5%; in the assay on SF-268 CNS it was 47.2%; in the assay with SF-295 CNS it was 59%; in the assay with SF-539 CNS it was 12.2%; in the assay with UACC-257 melanoma, 81.5%; in the assay on M14 melanoma, 89.2%. Moreover, in the assay on HCT-15 colon, the growth was 62.5%.

Take `CCN1C(=S)N(CC)C2C1N=C(SC)N2/N=C/C=C/c1ccccc1[N+](=O)[O-]` (stereo not drawn): the growth in the assay on NCI-H226 lung was 92.9%; in the assay with NCI-H322M lung, 92.3%; with HOP-62 NSCLC, 99.7%; with NCI-H460 lung it was 93.5%; in the assay with HOP-92 NSCLC it was 79.7%; in the assay on NCI-H522 lung, 93.6%. For the same compound, the growth is 92.8% with A549/ATCC NSCLC; 101% in the assay on 786-0 renal; 120% in the assay with COLO 205 colon; 101% in the assay on DU-145 prostate; 68.1% in the assay with K-562 leukemia; 93.8% in the assay on MALME-3M melanoma. The growth in the assay on MDA-MB-231 breast was 89.7%; with RXF 393 renal, 115%; with SF-268 CNS, 88.5%; with SF-295 CNS, 90.4%; in the assay on SF-539 CNS, 81.1%; with UACC-257 melanoma, 109%. The growth in the assay on M14 melanoma was 108%; in the assay on HCT-15 colon, 79.2%.

Turning to `N#Cc1nc(-c2ccccc2)oc1S(=O)(=O)N1CCCCC1`, the growth with NCI-H226 lung was 105%; in the assay on NCI-H322M lung, 104%; in the assay on HOP-62 NSCLC it was 110%; in the assay with NCI-H460 lung it was 110%; in the assay with HOP-92 NSCLC, 55.7%; in the assay on NCI-H522 lung it was -62% (active). In addition, the growth in the assay on A549/ATCC NSCLC is 98.7%; with 786-0 renal it was 24.7%; with COLO 205 colon it was 44.1%; in the assay with DU-145 prostate it was 41.6%; in the assay on MALME-3M melanoma it was -68.8% (active); in the assay on MDA-MB-231 breast, 20.6%. Besides, the growth is -71.8% (active) in the assay on RXF 393 renal; 110% in the assay on SF-268 CNS; 107% in the assay on SF-295 CNS; 77.3% in the assay with SF-539 CNS; 94.1% in the assay with UACC-257 melanoma; -15.2% (active) in the assay on M14 melanoma. The growth with HCT-15 colon was -35.3% (active).

For `COc1cc2nc(-c3ccc(C)cc3)cc(OCCCNCC3CCCO3)c2cc1OC` (stereo not drawn), the growth in the assay with NCI-H226 lung is 89.4%; in the assay with NCI-H322M lung, 70.4%; in the assay with HOP-62 NSCLC, 75.2%; in the assay with NCI-H460 lung, 38%; in the assay on HOP-92 NSCLC, 47%; in the assay with NCI-H522 lung, 59.1%. Moreover, the growth is 61.6% in the assay with A549/ATCC NSCLC; 73.5% in the assay on 786-0 renal; 45.4% in the assay on COLO 205 colon; 60% in the assay with DU-145 prostate; 43.6% with K-562 leukemia; 50% in the assay on MALME-3M melanoma. Moreover, the growth in the assay on MDA-MB-231 breast is 59.1%; with RXF 393 renal, 59.6%; with SF-268 CNS, 79.7%; in the assay on SF-295 CNS, 59.9%; with SF-539 CNS, 73.7%; in the assay with UACC-257 melanoma it was 17.8%. The growth in the assay on M14 melanoma was 14.3%; in the assay with HCT-15 colon, 38%.
